HGIII-sPLA2 inh = Blocks human group III sPLA2 activity; Q9NZ20; QFRET BODIPY PC-A2 liposome hydrolysis, fluorescence; inhibition, % at 12.2 µM; 0.56% of 370,000 active; AID 743126;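 active means inhibition above mean plus 3 SD of compounds lying within the high and low control bounds, cut at about 19% in these data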;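 further: 0% = median of test compound wells and 100% = no enzyme DMSO wells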
Target sequence (Q9NZ20 whole entry, looked up): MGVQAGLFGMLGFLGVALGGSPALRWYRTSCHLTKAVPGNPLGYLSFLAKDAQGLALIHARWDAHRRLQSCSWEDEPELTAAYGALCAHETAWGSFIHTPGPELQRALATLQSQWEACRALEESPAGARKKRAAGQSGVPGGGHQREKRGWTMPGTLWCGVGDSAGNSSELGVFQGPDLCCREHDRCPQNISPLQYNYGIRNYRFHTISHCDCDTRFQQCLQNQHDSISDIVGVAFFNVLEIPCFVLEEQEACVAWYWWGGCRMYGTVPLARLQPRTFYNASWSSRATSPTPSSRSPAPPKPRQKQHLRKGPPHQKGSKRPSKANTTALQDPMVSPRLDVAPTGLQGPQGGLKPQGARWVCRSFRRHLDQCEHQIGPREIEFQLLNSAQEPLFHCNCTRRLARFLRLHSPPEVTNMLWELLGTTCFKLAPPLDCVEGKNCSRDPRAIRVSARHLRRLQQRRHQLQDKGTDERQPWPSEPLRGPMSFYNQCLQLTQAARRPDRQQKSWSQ
PLCb3 inh = PLC-beta3 (human) inhibition, primary screen | Q01970 | Purified PLC-beta3, fluorogenic substrate, fluorescence | inhibition, % at 12.2 µM | 0.18% of 370,000 active | AID 720704; in the data active means inhibition above about 11%;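 further: 0% = median of compound wells on plate and 100% = full blocker control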
PLC-gamma1 inh = inhibitors of human phospholipase C gamma1; 0.84% of 370,000 active; purified PLC-gamma1, fluorogenic substrate, fluorescence; inhibition, % at 12.2 µM; AID 720700; in the data active means inhibition above about 9.5%
ADAM17 inh = inhibits human ADAM17; P78536; recombinant ADAM17, EDANS/DABCYL FRET peptide cleavage; inhibition, % at 6.95 µM; 0.83% of 370,000 active;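 active means inhibition above the mean of compounds lying between control limits plus 3 SD, set per campaign, cut at about 8.5% in these data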;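 further: 0% = DMSO-only wells as the low control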
ADAM10 inh = inhibits human ADAM10; inhibition, % at 7 µM; 0.62% of 370,000 active; recombinant ADAM10, EDANS/DABCYL FRET peptide cleavage, 3 h; AID 720582;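 active means inhibition above a per-campaign cutoff equal to the mean of compounds falling between control-based bounds plus 3 SD, cut at about 20% in these data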;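 further: 0% = DMSO wells while the 100% control is not disclosed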
proKLK7 act = activates the human kallikrein-7 zymogen | P49862 | purified proKLK7, EDANS-DABCYL substrate fluorescence; 100% is mature enzyme control, 0% vehicle | activation, % at 7 µM | 0.9% of 370,000 active | AID 652039;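 active means activation above the mean of all tested compounds plus 3 SD, computed per campaign excluding outliers beyond control limits, cut at about 13% in these data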
sPLA2 confirm = human GIII-sPLA2 inhibition, confirmation; shares compounds with HGIII-sPLA2 inh; recombinant hGIII-sPLA2, BODIPY PC-A2 QFRET fluorescence; 34% of 2,000 active; inhibition, % at 12.2 µM;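 active means mean inhibition across triplicates above the hit cutoff set in the earlier primary screen, cut at about 19% in these data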;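 further: 0% = enzyme with DMSO and 100% = DMSO wells lacking enzyme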
535nm interf = optically interferes with 535nm fluorescence in sPLA2 counter-screen; BODIPY FL product fluorescence interference, QFRET; inhibition, % at 12.2 µM; 8.5% of 2,000 active; AID 743282; shares compounds with HGIII-sPLA2 inh;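 active means average inhibition above the solvent-only control mean plus 3 SD, cut at about 6% in these data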;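 further: 0% = DMSO with substrate plus product and 100% = DMSO with substrate alone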
BODIPY interf DR = 535nm optical interference dose response, HGIII-sPLA2 counter-screen. shares compounds with HGIII-sPLA2 inh. BODIPY FL product fluorescence interference, cell-free. IC50, µM. 240 tested, under 10 active. AID 743455;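 active means IC50 at or below 10 µM; inactive means IC50 above 10 µM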
An asterisk follows results filed as active; . = no result shown. Most compounds without a hit are left out; they make up all but 3.4% or so of the library.

SMILES | HGIII-sPLA2 inh | PLCb3 inh | PLC-gamma1 inh | ADAM17 inh | ADAM10 inh | proKLK7 act | sPLA2 confirm | 535nm interf | others
CC(=O)Nc1sc(N/N=C\c2cccc(Cl)c2)nc1-c1cccs1 | 25* | -17 | -7 | 6 | 1 | -2 | 35* | 14*
O=C(CCCNC(=O)c1ccc(Cl)cc1)Nc1ccccc1F | 21* | 0 | 3 | -4 | 7 | 0 | -3 | -5
CC12C(=O)N(NC(=O)c3ccncc3)C(=O)C1C1C=CC2C1 (configuration not stated) | 21* | 3 | 4 | -4 | -7 | 0 | -5 | -5
CN1CCC[C@@H]1CCNC(=O)c1cccc2c1C(=O)c1ccc(N3CCCC3)cc1S2(=O)=O | 78* | -141 | -110 | -2 | 0 | 1 | -21 | -31
O=C(NN1C(=O)C2C3C=CC(C3)C2C1=O)c1ccncc1 (configuration not stated) | 7 | -1 | -1 | -2 | -6 | 0 | . | .
CN1CCN(c2ccc3c(c2)Oc2ccccc2CN(Cc2cn(Cc4ccccc4C(F)(F)F)nn2)S3(=O)=O)CC1 | -9 | -1 | -1 | -1 | 0 | 1 | . | .
Cc1ccc(S(=O)(=O)N2OC(c3ccccc3)C[C@H]2CC=C(c2ccccc2)c2ccccc2)cc1 (some centres not stated) | -8 | 4 | 1 | -1 | 1 | . | . | .
Cc1ccc(NC(=S)NNC(=O)CSc2nc3ccccc3c(=O)n2-c2ccc(C)cc2)cc1 | 28* | 0 | 2 | 5 | 6 | 0 | 24* | 4
CCN(CC(=O)Nc1c(F)cccc1F)C(=O)c1ccc(S(=O)(=O)N2CCCCCC2)cc1 | -8 | 2 | 1 | 0 | 5 | -1 | . | .
COc1ccc(/C=N/NC(=O)c2cc(O)c(O)c(O)c2)cc1Cn1cc([N+](=O)[O-])cn1 | 21* | -3 | 4 | 3 | 2 | 1 | 27* | -10
Cc1cc(C(=O)NNC(=S)NCc2ccco2)n(C)n1 | 8 | 5 | 1 | 1 | -10 | 0 | . | .
CSc1nc(N)c(C#N)c(-c2ccc(Cl)cc2)c1C#N | 22* | -51 | -34 | -5 | -4 | 0 | 24* | -5
Cn1c(CO)c(-c2ccccc2)c2cc([N+](=O)[O-])ccc21 | -1 | -27 | -13 | 8 | 2 | 1 | . | .
Clc1cccc(C[n+]2cc(-c3ccccc3)n3c2CCC3)c1 | 19* | -4 | 0 | -1 | -1 | 0 | 5 | -26
O=C1c2cc([N+](=O)[O-])ccc2-c2ncccc21 | 3 | -12 | -2 | -3 | 4 | 1 | . | .
COc1ccc(C2CC2/C(=N/O)c2ccccc2)cc1 (configuration not stated) | -3 | -4 | 3 | 1 | -4 | 0 | . | .
COc1ccc(CCNC(=O)Cn2nc(-c3ccccc3)ccc2=O)cc1 | 4 | 4 | 0 | 0 | -7 | 1 | . | .
COc1ccc(S(=O)(=O)N2CCC(C(=O)N3CCc4ccccc4C3)CC2)cc1 | -3 | -1 | 0 | -4 | 2 | 0 | . | .
COC(=O)[C@]12C[C@H](CC(=O)NCCCN3CCCC3=O)C(=O)N(Cc3ccc4c(c3)OCO4)C1=C[C@H](C(C)C)O[C@@H]2C1CC1 | -5 | 5 | -1 | -3 | -1 | 0 | . | .
CC(C)[C@H]1/C(=C/C2CC2)N2C(=O)C[C@H](c3ccccc3)N=C2N1C | 7 | -8 | -9 | -3 | -12 | . | . | .
CCOC(=O)[C@]12CCCC=C1N(Cc1ccc(OC)cc1)C(=O)[C@@H]2CC(=O)N1CCN(C(=O)C2CC2)CC1 | -2 | 1 | -1 | -7 | -3 | 1 | . | .
COc1ccc(-n2c(-c3cc(-c4ccccc4)sc3N)n[nH]c2=S)cc1 | 27* | -8 | -3 | -2 | 8 | -2 | 21* | 10*
C=CCn1c(-c2ccco2)n[nH]c1=S | 21* | -3 | -3 | -3 | 2 | -1 | 8 | -4
S=C(Nc1ccccc1)Nc1nc2ccccc2n1CCOc1ccccc1 | 21* | -15 | -13 | 2 | 4 | -4 | 25* | 0
CCOC(=O)CNC(=O)N(C)[C@H]1C[C@H]2c3[nH]c4ccccc4c3CCN2C[C@H]1[C@H](C)O | -5 | -312 | -244 | -36 | -125 | 11 | . | .
